Activity calls are given as the source filed them.
Assays:
[1] = small molecules captured by biotinylated probe aFSTL3 – biochemical, small-molecule microarray, fluorescence 635/667, stem cell growth factor project, primary screen (AID 1064); details: higher = more signal;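 also: measures binding of the biotinylated anti-FSTL3 antibody to printed compounds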
[2] = binders from COS7 lysate, DM2A8 probe, primary screen, torsin A project, cell lysate, small-molecule microarray, fluorescence 635/667 (AID 1065); details: higher = more signal, COS7 lysate expressing mutant human TOR1A
[3] = small molecules captured by biotinylated probe aFGF2 – biochemical, small-molecule microarray, fluorescence 635/667, stem cell growth factor project, primary screen (AID 1067); details: higher = more signal;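 also: measures binding of biotinylated aFGF2 protein to printed compounds on slides; z-score merges feature fluorescence and signal-to-noise across triplicate slides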
[4] = small molecules captured by biotinylated probe aFGF10 – biochemical, small-molecule microarray, fluorescence 635/667, stem cell growth factor project, primary screen (AID 1071); details: higher = more signal;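 also: score merges 667 nm spot intensity and signal to noise from triplicate slides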
[5] = target: Neurogenic locus notch homolog protein 2 (Homo sapiens) (UniProt Q04721); assay: small molecules binding Notch2 protein – biochemical, small-molecule microarray, 635 nm fluorescence, stem cell growth factors, primary screen (AID 1073); details: higher = more signal
Sequence of Neurogenic locus notch homolog protein 2 (Homo sapiens) (Q04721 whole entry, looked up, canonical isoform): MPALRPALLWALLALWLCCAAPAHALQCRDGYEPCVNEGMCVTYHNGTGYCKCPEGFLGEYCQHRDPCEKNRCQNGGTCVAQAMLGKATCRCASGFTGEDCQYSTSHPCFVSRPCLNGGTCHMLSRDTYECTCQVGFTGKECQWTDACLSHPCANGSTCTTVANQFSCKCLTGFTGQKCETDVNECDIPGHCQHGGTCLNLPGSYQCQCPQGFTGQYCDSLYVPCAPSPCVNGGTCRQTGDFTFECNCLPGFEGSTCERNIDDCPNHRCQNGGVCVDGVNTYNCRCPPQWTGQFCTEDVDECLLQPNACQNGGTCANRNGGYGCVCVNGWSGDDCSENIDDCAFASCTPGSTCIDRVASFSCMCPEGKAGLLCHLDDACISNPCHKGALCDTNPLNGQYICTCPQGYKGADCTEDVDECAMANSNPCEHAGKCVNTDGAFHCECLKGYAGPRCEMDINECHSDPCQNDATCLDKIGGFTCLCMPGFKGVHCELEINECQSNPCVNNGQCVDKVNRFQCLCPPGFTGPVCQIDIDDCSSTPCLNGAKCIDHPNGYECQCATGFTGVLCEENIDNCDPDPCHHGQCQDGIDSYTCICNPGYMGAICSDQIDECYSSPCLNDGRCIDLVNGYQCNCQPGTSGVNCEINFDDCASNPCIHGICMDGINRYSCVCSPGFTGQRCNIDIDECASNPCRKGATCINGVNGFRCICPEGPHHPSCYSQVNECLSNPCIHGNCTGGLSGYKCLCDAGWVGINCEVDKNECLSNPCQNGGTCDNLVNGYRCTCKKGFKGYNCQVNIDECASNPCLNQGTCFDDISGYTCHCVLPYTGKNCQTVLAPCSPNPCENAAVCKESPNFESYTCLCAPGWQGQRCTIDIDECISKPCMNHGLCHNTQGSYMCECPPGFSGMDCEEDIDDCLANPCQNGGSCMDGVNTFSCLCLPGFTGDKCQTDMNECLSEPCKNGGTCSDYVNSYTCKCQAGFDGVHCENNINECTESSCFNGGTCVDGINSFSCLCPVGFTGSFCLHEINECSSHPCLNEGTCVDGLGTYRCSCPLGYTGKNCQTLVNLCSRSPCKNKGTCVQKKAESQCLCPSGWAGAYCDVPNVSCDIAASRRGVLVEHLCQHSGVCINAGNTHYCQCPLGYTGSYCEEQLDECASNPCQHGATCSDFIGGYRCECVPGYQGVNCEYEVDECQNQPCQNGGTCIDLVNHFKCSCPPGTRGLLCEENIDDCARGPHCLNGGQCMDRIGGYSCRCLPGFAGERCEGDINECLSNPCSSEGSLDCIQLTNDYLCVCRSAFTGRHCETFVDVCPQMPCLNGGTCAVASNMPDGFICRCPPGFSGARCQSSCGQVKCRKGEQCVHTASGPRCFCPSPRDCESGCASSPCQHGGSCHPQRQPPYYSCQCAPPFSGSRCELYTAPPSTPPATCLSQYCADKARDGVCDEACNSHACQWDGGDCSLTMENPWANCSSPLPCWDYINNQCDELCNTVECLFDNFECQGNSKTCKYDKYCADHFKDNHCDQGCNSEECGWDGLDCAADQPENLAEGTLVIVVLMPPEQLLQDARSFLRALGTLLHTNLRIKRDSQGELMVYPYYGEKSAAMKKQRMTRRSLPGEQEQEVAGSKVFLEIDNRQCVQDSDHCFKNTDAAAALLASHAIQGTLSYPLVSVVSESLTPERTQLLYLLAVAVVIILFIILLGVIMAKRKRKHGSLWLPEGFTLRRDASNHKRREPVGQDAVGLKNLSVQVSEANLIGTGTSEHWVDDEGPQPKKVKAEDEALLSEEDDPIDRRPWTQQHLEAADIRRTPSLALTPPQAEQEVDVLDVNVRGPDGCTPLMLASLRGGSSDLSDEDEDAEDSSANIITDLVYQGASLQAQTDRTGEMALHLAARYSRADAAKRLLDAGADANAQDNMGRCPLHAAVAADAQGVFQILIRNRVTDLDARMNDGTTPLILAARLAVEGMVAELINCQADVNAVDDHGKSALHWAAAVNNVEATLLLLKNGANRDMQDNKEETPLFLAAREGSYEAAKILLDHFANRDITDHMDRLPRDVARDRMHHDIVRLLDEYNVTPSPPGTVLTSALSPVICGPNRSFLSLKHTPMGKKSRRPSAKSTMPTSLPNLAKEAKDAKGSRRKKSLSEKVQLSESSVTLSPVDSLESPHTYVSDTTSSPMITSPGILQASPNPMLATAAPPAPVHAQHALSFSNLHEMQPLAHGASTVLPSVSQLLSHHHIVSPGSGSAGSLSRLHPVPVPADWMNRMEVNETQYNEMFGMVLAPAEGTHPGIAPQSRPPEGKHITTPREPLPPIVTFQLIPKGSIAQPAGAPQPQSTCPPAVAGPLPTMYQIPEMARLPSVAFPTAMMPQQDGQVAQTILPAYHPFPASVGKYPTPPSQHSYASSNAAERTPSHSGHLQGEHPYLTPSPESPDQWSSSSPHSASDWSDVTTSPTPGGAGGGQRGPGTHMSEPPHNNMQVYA

[6] = target: Pro-neuregulin-1, membrane-bound isoform (Homo sapiens) (UniProt Q02297); assay: small molecules binding neuregulin-1 protein – biochemical, small-molecule microarray, fluorescence 635/667, psychiatric disease protein project, primary screen (AID 1075); details: NRG1 binding, 635 nm fluorescence, higher = more signal;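 also: score combines 667 nm spot fluorescence with signal to noise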
[7] = system: Neuregulin-1 EGF-like domain; assay: small molecules binding NRG1 EGF domain – biochemical, small-molecule microarray, 635 nm fluorescence, primary screen (AID 1081); details: higher = more signal;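 also: binding of the protein to compounds printed on small-molecule microarray slides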
[8] = FRG1 expression reporter modulators in myotubes – cell-based, C2C12 myotubes, firefly/Renilla luciferase, luminescence, FRG1 inhibition for FSHD, primary screen (AID 1084); details: FRG1 promoter luciferase, higher = more signal, called active from +8 up or from −8 down
[9] = small molecules captured by biotinylated probe aFST – biochemical, small-molecule microarray, fluorescence 635/667, stem cell growth factor project, primary screen (AID 1086); details: higher = more signal;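 also: score merges 667 nm fluorescence with signal-to-noise of each printed compound spot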
[10] = binders of probe aHhip on microarray, primary screen, stem cell growth factor project, biochemical, small-molecule microarray, fluorescence 635/667 (AID 1087); details: higher = more signal;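 also: score merges spot fluorescence at 667nm with spot signal to noise ratio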
[11] = system: PRMT1 (protein arginine N-methyltransferase 1); assay: small molecules binding arginine methyltransferase PRMT1 – biochemical, small-molecule microarray, 635 nm fluorescence, primary screen (AID 1088); details: higher = more signal;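 also: binding of Prmt1 protein to compounds spotted on small-molecule microarray slides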
[12] = growth effects on S. cerevisiae YJM789 – YJM789 clinical isolate, OD600, 24 h, basal, primary screen (AID 1089); details: higher = more signal, called active from +8 up or from −8 down;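 also: growth of clinical yeast isolate S. cerevisiae YJM 789 seeded 1000 cells per well; test concentration not given here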
[13] = S. pombe growth modifiers, basal conditions – strain 972, OD600, 24 h, no modulator, primary screen (AID 1090);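 also: basal condition with compound alone and no growth modifier present; test concentration not given here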; details: S. pombe 972 growth, higher = more signal, called active from +8 up or from −8 down
[14] = budding yeast growth modifiers under rapamycin – strain BY4716, OD600, 96 h, primary screen (AID 1091); also: test concentration not given here; details: S. cerevisiae BY4716 + rapamycin, higher = more signal, called active from +8 up or from −8 down
[15] = target: Torsin-1A-interacting protein 2 (Homo sapiens) (UniProt Q8NFQ8); assay: small molecules binding lysate-expressed LULL1 – cell lysate, human LULL1 lysate, 635/667 nm fluorescence, primary screen (AID 1092); details: small-molecule microarray, hLULL1 lysate binding, 635 nm fluorescence; higher = more signal;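 also: probe is lysate of COS7 cells overexpressing human LULL1; score merges per-feature 667 nm fluorescence with signal-to-noise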
[16] = optical density change of DRC41 E. coli – strain DRC41, OD650, 24 h, E. coli filamentation project, primary screen (AID 1093);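 also: MC1000 strain lacking acrAB efflux and sulA so SOS filamentation is blocked; test concentration not given here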; details: E. coli DRC41 growth, higher = more signal, called active from +8 up or from −8 down
[17] = probe aLefty2 binding to arrayed compounds – biochemical, biotinylated probe, 635/667 nm fluorescence, primary screen (AID 1094); details: small-molecule microarray, higher = more signal;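 also: score merges spot fluorescence near 667 nm with spot signal-to-noise ratio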
[18] = system: Noggin (protein binding on small-molecule microarray); assay: small molecules binding Noggin protein – biochemical, 635/667 nm fluorescence, primary screen (AID 1095); details: 635 nm fluorescence, higher = more signal;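 also: score merges 667 nm feature fluorescence with signal to noise over triplicate slides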
[19] = target: Neurogenic locus notch homolog protein 3 (Homo sapiens) (UniProt Q9UM47); assay: small molecules binding NOTCH3 protein – biochemical, 635/667 nm fluorescence, primary screen (AID 1096); details: small-molecule microarray, 635 nm fluorescence, higher = more signal
Sequence of Neurogenic locus notch homolog protein 3 (Homo sapiens) (Q9UM47 whole entry, looked up): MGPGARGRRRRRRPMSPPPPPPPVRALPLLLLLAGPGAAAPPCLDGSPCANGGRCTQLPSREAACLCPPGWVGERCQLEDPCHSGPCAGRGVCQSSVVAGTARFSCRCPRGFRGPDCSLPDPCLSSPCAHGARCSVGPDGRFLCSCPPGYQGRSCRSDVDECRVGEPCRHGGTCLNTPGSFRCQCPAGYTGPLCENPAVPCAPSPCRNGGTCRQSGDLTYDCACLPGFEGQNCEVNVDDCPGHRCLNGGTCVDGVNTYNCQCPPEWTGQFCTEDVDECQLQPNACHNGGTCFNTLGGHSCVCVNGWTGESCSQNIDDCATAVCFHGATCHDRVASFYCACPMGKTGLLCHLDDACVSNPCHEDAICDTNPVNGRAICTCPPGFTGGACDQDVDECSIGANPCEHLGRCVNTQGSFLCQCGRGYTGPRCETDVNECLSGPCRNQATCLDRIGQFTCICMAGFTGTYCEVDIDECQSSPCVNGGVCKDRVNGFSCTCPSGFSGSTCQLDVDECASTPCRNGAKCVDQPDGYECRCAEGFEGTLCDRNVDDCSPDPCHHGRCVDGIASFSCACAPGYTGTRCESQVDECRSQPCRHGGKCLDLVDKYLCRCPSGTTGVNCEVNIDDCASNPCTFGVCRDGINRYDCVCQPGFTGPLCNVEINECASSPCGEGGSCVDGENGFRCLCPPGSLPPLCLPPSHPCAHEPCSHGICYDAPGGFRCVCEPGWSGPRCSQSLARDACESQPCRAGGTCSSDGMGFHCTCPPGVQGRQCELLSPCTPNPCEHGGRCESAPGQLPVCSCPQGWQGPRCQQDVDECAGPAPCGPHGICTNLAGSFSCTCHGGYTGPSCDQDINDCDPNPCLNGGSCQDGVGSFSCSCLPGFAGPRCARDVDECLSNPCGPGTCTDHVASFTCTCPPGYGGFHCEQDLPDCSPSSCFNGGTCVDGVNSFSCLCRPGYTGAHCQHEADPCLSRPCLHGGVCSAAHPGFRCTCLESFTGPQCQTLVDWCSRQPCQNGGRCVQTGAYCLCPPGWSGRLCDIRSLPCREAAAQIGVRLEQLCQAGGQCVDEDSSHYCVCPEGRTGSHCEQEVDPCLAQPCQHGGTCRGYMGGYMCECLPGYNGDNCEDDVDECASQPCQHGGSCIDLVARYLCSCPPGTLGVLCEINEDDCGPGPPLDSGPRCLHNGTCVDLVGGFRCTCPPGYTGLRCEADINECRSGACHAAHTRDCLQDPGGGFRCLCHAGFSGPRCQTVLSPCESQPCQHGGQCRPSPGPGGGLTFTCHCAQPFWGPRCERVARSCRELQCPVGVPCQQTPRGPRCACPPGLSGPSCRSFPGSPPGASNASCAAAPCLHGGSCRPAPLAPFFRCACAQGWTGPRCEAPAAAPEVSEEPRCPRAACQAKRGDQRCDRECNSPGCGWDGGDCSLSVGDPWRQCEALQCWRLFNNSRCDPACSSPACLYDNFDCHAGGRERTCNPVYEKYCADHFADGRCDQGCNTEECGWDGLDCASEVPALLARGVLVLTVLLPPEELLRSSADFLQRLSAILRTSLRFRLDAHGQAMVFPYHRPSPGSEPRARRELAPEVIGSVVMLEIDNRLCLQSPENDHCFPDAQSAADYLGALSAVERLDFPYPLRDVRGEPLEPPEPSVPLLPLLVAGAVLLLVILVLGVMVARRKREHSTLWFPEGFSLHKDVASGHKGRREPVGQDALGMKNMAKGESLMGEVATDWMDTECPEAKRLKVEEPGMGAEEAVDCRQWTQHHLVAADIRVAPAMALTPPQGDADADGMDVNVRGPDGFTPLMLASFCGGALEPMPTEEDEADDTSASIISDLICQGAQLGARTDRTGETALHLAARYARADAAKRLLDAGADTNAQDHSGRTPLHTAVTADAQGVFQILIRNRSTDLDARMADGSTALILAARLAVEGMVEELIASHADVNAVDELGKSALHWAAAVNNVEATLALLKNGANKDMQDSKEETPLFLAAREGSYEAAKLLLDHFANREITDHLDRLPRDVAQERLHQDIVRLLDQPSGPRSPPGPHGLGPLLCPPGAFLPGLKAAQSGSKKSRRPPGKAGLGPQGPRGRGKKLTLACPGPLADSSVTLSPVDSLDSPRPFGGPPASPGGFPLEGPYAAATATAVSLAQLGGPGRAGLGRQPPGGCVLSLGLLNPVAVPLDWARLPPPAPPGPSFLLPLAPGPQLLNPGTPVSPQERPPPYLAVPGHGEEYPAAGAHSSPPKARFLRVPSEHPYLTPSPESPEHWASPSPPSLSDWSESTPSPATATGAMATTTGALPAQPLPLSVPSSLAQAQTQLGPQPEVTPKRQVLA

[20] = probe aEGFR binding to arrayed compounds – biochemical, biotinylated probe, 635/667 nm fluorescence, primary screen (AID 1097); details: small-molecule microarray, higher = more signal;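 also: probe is a biotinylated anti-EGFR antibody binding compounds printed on slides; score combines fluorescence near 667 nm and signal to noise of each spot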

Compound | composite z-score [1] | composite z-score [2] | composite z-score [3] | composite z-score [4] | composite z-score [5] | composite z-score [6] | composite z-score [7] | z-score [8] | composite z-score [9] | composite z-score [10] | composite z-score [11] | z-score [12] | z-score [13] | z-score [14] | composite z-score [15] | z-score [16] | composite z-score [17] | composite z-score [18] | composite z-score [19] | composite z-score [20]
COC(=O)[C@H](Cc1ccccc1)N1CC2=CCCC=C[C@@H]2[C@H]1[C@H](O)Cc1ccccc1 | -0.22 | 0.0803 | -0.103 | 0.311 | -0.0146 | 0.112 | 0.667 | 0.569 (inactive) | 0.0599 | -0.0427 | 0.438 | -1.09 (inactive) | -2.01 (inactive) | -0.172 (inactive) | 0.626 | -0.496 (inactive) | -0.0632 | 1.15 | 0.215 | -0.111
O=C1C2C=CC(C(O)c3c(F)cccc3Cl)N(Nc3ccc([N+](=O)[O-])cc3)C2C(=O)N1c1ccccc1 (stereo not given) | 0.0505 | 0.572 | 0.147 | 0.89 | 1.61 | 1.12 | 1.01 | -1.18 (inactive) | 1.37 | -0.0618 | 1.55 | -1.01 (inactive) | 1.35 (inactive) | 4.59 (inactive) | 3.54 | 0.636 (inactive) | 0.13 | 0.432 | 1.09 | -0.0021
CC(C)[Si](C#CCCc1ccccc1)(O[C@H](c1ccccc1)c1cn(Cc2ccccc2)nn1)C(C)C | -0.454 | -0.137 | -0.116 | 0.529 | 0.186 | 0.215 | 1.12 | 0.0497 (inactive) | 0.584 | 0.0401 | 1.25 | -1.17 (inactive) | -12.3 (active) | -0.778 (inactive) | 0.958 | 0.791 (inactive) | -0.0095 | 0.797 | 1.13 | 0.0276
O=C1C[C@@](C(=O)NCc2ccccc2)(c2ccc([N+](=O)[O-])cc2)[C@@H](c2ccc(CO)cc2)N1C1CCCCC1 | -0.709 | 0.858 | -0.101 | 0.104 | 0.324 | 1.4 | 1.31 | -1.47 (inactive) | 0.117 | -0.158 | 1.57 | -1.69 (inactive) | -0.221 (inactive) | 1.08 (inactive) | 3.09 | 0.78 (inactive) | -0.206 | 0.65 | 0.846 | -0.14
COc1ccc([Si](C)(C)[C@H]2[C@H](CCO)O[C@@]3(C(=O)N(Cc4cccc(N5C(=O)c6ccccc6Oc6ccccc65)c4)c4ccccc43)[C@@H]2C)cc1 | 0.115 | -0.672 | -0.0645 | 0.462 | 0.139 | 0.962 | 1.02 | -1.19 (inactive) | -0.278 | -0.132 | 0.891 | 2.14 (inactive) | -0.506 (inactive) | 23.1 (active) | 1.51 | 1.03 (inactive) | -0.118 | -0.202 | 0.451 | -0.108
COC(=O)[C@@]1(Cc2ccccc2)[C@H]2c3cc(C(=O)N(C)C)n(Cc4ccc(S(C)(=O)=O)cc4)c3C[C@H]2CN1C(=O)c1ccccc1 | 0.442 | 0.198 | 0.431 | 0.443 | 1.48 | 2.03 | 1.22 | 2.39 (inactive) | 0.744 | -0.118 | -0.541 | 0.407 (inactive) | 0.279 (inactive) | 0.654 (inactive) | 3.51 | -1.59 (inactive) | 0.384 | -0.415 | 1.11 | 0.211
COc1ccc([Si](C)(C)[C@@H]2[C@@H](CC(=O)N(CCO)Cc3ccccc3)O[C@]3(C(=O)N(Cc4ccc(I)cc4)c4ccccc43)[C@H]2C)cc1 | 0.44 | 1.2 | -0.0403 | 0.0554 | 0.512 | 0.136 | 0.83 | -2.04 (inactive) | 0.621 | 1 | 1.55 | 0.383 (inactive) | 1.53 (inactive) | 2.57 (inactive) | -0.0159 | 1.26 (inactive) | 0.408 | 1.63 | 1.12 | 0.338
NC(=O)N1C(=O)C2C(C1=O)C1C=C(CCCO)C2C(c2ccc(CN3CCCC3)cc2)N1Cc1sc2ccccc2c1Cl (stereo not given) | -0.161 | 0.224 | -0.0867 | 0.0718 | 0.0517 | 0.0965 | 0.834 | -0.824 (inactive) | -0.835 | -0.323 | 0.634 | -0.75 (inactive) | -0.399 (inactive) | -1.27 (inactive) | 1.97 | 0.465 (inactive) | -0.208 | -0.275 | -0.348 | -0.112
CCOC(=O)c1cn(C[C@H](Cc2ccccc2)NC(=O)N[C@H](CO)CCc2oc(C(C)=O)c(C(=O)OC)c2C(=O)OC)nn1 | -0.562 | -0.0438 | -0.101 | 1.09 | 1.47 | 0.553 | 1.39 | 0.872 (inactive) | 0.863 | -0.0383 | 1.54 | 0.511 (inactive) | -0.342 (inactive) | 0.018 (inactive) | 1.36 | -0.616 (inactive) | -0.0615 | 1.15 | 1.08 | 0.272
CCOC(=O)C[C@H]1[C@H](OC(=O)Cc2ccc3c(c2)OCO3)[C@@H](NC(=O)c2ccc3ccccc3n2)c2cc(OCCCO)ccc2N1C(=O)Cc1ccc(OC)cc1 | -0.238 | 0.38 | -0.0785 | 0.205 | 0.761 | 1.17 | 0.38 | -0.876 (inactive) | 0.447 | -0.0994 | 0.742 | -2.25 (inactive) | 0.154 (inactive) | -0.107 (inactive) | 1.34 | 0.647 (inactive) | 0.0071 | 1.25 | 0.55 | -0.103
